# Laboratory results reported in PubChem BioAssay (EPA / NIEHS).
# “And” between values parts separate entries of the source, which are not always exact repeats. Equal values may be shown once. Inconclusive results are not listed. The source made the active and inactive calls. The calls were made as follows: active = hit-call score of the fitted dose curve at least 0.9, where 1 is the maximum; inconclusive = response in the unintended direction; inactive = score below 0.9.
# What was measured:
# [1] = molecular target: Luciferin 4-monooxygenase (Photinus pyralis) (UniProt P08659); experiment: CCTE_Simmons_QuantiLum_inhib_2: CCTE's Firefly Luciferase Inhibition Assay, Simmons Lab (AID 2283767);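 as to AC50: potency for inhibitors that lower luciferase luminescence relative to DMSO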
# How it was run: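 Eight-point titrations of each chemical, 5 nM–87.5 uM final in 0.5% DMSO, were run in three biological replicates against recombinant luciferase for 30 min at 37C. Bioluminescence signal loss, read on reagent injection, gave the inhibition endpoint.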
# [2] = ACEA_AR_agonist_AUC_viability: ACEA Biosciences xCELLigence Real-Time Cell Analysis on Androgen Receptor Agonism for Viability (AID 2283775);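 as to AC50: viability read 80 hours after compound addition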
# How it was run: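 Viability endpoint from xCELLigence impedance in 22Rv1 prostate cells at 80 h. Eight-point series, 100 uM maximum final.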
# [3] = ACEA_AR_antagonist_AUC_viability: ACEA Biosciences xCELLigence Real-Time Cell Analysis on Androgen Receptor Antagonism for Viability (AID 2283776);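 also: area under impedance growth curve at 80 h after dosing as viability; hits lower the growth signal relative to DMSO meaning cytotoxicity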
# How it was run: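 22Rv1 human prostate cancer cells were seeded on electrode plates, monitored overnight, then exposed to eight 1:4 dilutions from 100 uM final. Impedance-based growth kinetics at 80 h gave an AUC viability endpoint normalized to DMSO.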
# [4] = system: chicken Androgen Receptor (AR), gene 422165; experiment: ATG_chAR_XSP1: Attagene TRANS-FACTORIAL Multi-Species (XSP1) HepG2 Assay for chicken Androgen Receptor (AR) (AID 2283768)
# How it was run: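 Reporter mRNA read by RT-PCR with fluorescent labelling and capillary electrophoresis 24 h after chemical dosing of transiently transfected HepG2 cells. Chicken AR-Gal4 chimera, partially stimulated with 3 nM 6-alpha-fluorotestosterone; activity fitted upward relative to DMSO.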
# [5] = molecular target: zebrafish Estrogen Receptor (ESR1), esr1 (gene 259252) (UniProt P57717); experiment: ATG_zfER1_XSP1: Attagene TRANS-FACTORIAL Multi-Species (XSP1) HepG2 Assay for zebrafish Estrogen Receptor (ESR1) (AID 2283772)
# How it was run: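 Trans-activation readout: transfected zebrafish ER-Gal4 drives a UAS reporter in human HepG2 liver cells. After 24 h compound exposure (medium containing 3 nM 6-alpha-fluorotestosterone), induced reporter transcripts were quantified by RT-PCR with capillary electrophoresis, relative to DMSO.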
# [6] = system: zebrafish Estrogen Receptor (ESR2B), gene 317733; experiment: ATG_zfER2b_XSP1: Attagene TRANS-FACTORIAL Multi-Species (XSP1) HepG2 Assay for zebrafish Estrogen Receptor (ESR2B) (AID 2283773)
# How it was run: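 Medium contained 3 nM 6-alpha-fluorotestosterone. Reporter mRNA induction by exogenous zebrafish ER2b-Gal4 chimera was read 24 h post-dose in transiently transfected HepG2 cells, using RT-PCR, fluorescent labelling, HpaI digestion and capillary electrophoresis.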
# [7] = system: frog Estrogen Receptor (ESR2), gene 100174814; experiment: ATG_frER2_XSP1: Attagene TRANS-FACTORIAL Multi-Species (XSP1) HepG2 Assay for frog Estrogen Receptor (ESR2) (AID 2283774)
# How it was run: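 Reporter mRNA from a multiplexed TRANS system, measured by RT-PCR with fluorescent labelling and capillary electrophoresis, 24 hours after chemical exposure. Human HepG2 liver cells carried exogenous frog ER-Gal4 chimera; medium included 3 nM 6-alpha-fluorotestosterone; increases versus DMSO analysed.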
# [8] = system: frog Estrogen Receptor (ESR1), gene 398734; experiment: ATG_frER1_XSP1: Attagene TRANS-FACTORIAL Multi-Species (XSP1) HepG2 Assay for frog Estrogen Receptor (ESR1) (AID 2283777)
# How it was run: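 HepG2 cells transiently transfected with GAL4-UAS reporter units and frog ER–Gal4 chimera were dosed for 24 h with 3 nM 6-alpha-fluorotestosterone present. Reporter mRNA was measured by RT-PCR and capillary electrophoresis; gain of signal fitted versus DMSO.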
# [9] = system: zebrafish Estrogen Receptor (ESR2A), gene 317734; experiment: ATG_zfER2a_XSP1: Attagene TRANS-FACTORIAL Multi-Species (XSP1) HepG2 Assay for zebrafish Estrogen Receptor (ESR2A) (AID 2283778)
# How it was run: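 Reporter transcripts were quantified by RT-PCR, 6-FAM labelling, HpaI digestion and capillary electrophoresis after 24 h dosing. The cells were HepG2 transiently carrying a zebrafish ER2a–Gal4 construct plus multiplexed UAS reporters; medium contained 3 nM 6-alpha-fluorotestosterone.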
# [10] = molecular target: chicken Estrogen Receptor (ESR1), ESR1 (gene 396099) (UniProt P06212); experiment: ATG_chERa_XSP1: Attagene TRANS-FACTORIAL Multi-Species (XSP1) HepG2 Assay for chicken Estrogen Receptor (ESR1) (AID 2283779)
# How it was run: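 Trans-activation of an exogenous chicken ERα–Gal4 chimera read as reporter transcript (RT-PCR, fluorescent labeling, capillary electrophoresis) after 24 h compound exposure of transfected HepG2; medium held 3 nM 6-alpha-fluorotestosterone. Positive-direction fit against DMSO.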
# [11] = ArunA_CellTiter_hNC: Viability Assessment in the ArunA Biomedical's Oris Neural Crest (hNC) Cell Migration Assay (AID 2283752)
# How it was run: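 Cytotoxicity endpoint run alongside the migration assay: neural crest cells on Matrigel, 60,000 per well, preincubated 16 h at 37C, treated 72 h; CellTiter Aqueous One signal loss relative to DMSO.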
# [12] = ArunA_CellTiter_hNP: Viability Assessment in the ArunA Biomedical's Oris Neural Crest (hNC) Cell Migration Assay (AID 2283753)
# How it was run: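 Viability read with CellTiter 96 Aqueous One after 72 h chemical exposure of human hNP1 neuroprogenitors, which were plated on Matrigel in LIF/bFGF medium 16 h beforehand. Endpoint fitted in positive direction relative to DMSO.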
# [13] = ArunA_Migration_hNP: ArunA Biomedical's Oris Neuroprogenitor (hNP) Cell Migration Assay (AID 2283754)
# How it was run: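 Readout is calcein-AM fluorescence (ex494/em517) of cells migrating into the detection zone, relative to DMSO. hNP1 cells (H9-derived) grown on Matrigel behind stoppers 16 h, then stoppers pulled and chemical applied 72 h; cytochalasin D as control.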
# [14] = ArunA_Migration_hNC: ArunA Biomedical's Oris Neural Crest (hNC) Cell Migration Assay (AID 2283755)
# How it was run: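 Calcein-AM fluorescence (ex494 nm/em 517 nm) in the stopper-defined detection zone quantifies migration of hNC cells after 72 h chemical exposure; 60,000 cells/well plated on Matrigel with LIF and bFGF, 16 h pre-incubation. DMSO baseline.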
# [15] = ArunA_NOG_NucleusCount: ArunA Biomedical's Neurite Outgrowth (NOG) Assay for Nucleus Count (AID 2283756)
# How it was run: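 Viable neuron count, from Hoechst nuclei passing size and intensity gates, imaged at 20x on differentiated H9-derived human neurons. Exposure lasted 48 h from seeding; activity was scored relative to DMSO.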
# [16] = ArunA_NOG_BranchPointsPerNeurite: ArunA Biomedical's Neurite Outgrowth (NOG) Assay for Branch Points Per Neurite (AID 2283759)
# How it was run: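 Automated image analysis traced neurites (processes >10 um) from valid cell bodies after Hoechst and βIII-tubulin staining. hNN cells from H9 embryonic stem cells, 48 h exposure. Fitted bidirectionally against DMSO.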
# Sequence of Luciferin 4-monooxygenase (Photinus pyralis) (P08659 whole entry, looked up): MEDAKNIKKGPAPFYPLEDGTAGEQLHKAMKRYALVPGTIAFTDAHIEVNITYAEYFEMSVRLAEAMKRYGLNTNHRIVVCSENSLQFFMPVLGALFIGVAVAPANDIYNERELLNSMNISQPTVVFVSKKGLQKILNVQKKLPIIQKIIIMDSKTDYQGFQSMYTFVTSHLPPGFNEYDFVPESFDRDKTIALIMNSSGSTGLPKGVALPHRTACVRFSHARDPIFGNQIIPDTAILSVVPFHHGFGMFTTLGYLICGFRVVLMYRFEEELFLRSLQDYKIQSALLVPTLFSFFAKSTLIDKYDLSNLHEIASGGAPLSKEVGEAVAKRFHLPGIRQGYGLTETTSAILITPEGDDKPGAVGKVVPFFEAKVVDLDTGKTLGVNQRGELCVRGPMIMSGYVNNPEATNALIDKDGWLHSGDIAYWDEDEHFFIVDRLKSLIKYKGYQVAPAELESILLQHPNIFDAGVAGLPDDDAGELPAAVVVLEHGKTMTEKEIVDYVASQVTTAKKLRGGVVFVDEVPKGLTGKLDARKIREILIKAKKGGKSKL
# Sequence of zebrafish Estrogen Receptor (ESR1), esr1 (gene 259252) (P57717 whole entry, looked up, the tested form may be a part): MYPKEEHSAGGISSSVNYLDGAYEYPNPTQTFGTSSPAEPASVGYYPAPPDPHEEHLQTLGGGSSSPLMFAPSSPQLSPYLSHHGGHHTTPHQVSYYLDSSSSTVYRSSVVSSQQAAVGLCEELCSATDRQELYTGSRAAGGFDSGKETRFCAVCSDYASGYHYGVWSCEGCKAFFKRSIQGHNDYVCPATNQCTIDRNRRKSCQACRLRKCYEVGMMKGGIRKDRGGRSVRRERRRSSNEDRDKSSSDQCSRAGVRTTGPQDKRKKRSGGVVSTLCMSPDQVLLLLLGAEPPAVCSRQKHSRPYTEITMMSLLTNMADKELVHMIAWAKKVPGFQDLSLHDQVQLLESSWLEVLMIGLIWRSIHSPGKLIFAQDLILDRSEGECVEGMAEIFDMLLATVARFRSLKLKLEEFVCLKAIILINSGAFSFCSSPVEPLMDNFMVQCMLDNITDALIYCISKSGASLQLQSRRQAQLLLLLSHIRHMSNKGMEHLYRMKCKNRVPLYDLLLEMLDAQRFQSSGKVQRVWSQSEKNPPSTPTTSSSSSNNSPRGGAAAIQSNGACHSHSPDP
# Sequence of chicken Estrogen Receptor (ESR1), ESR1 (gene 396099) (P06212 whole entry, looked up, the tested form may be a part): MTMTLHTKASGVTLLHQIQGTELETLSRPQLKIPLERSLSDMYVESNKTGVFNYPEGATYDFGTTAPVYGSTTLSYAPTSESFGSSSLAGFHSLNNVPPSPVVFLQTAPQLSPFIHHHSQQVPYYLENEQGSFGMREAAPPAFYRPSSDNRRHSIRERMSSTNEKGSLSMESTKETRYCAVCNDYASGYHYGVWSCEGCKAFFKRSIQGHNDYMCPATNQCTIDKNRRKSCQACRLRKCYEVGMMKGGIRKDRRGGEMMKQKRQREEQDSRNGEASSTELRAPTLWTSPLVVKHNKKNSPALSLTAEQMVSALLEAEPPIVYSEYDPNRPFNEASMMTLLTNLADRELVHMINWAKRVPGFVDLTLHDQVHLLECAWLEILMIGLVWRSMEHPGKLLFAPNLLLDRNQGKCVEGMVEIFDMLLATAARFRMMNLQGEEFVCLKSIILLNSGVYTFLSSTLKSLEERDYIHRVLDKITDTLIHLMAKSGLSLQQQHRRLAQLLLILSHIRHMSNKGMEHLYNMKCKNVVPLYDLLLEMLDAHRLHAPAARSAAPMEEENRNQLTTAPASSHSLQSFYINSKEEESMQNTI
compound,measurement,setting,value
CC(C)(C)c1csc(-c2cc3cc(OCc4ccccc4CC(=O)O)ccc3o2)n1,AC50,[1],10.7 µM (active)
same,AC50,[2],21.1 µM (active)
same,AC50,[3],23.7 µM (active)
Cc1ncc(CO)c(CO)c1O,outcome,[2],inactive
same,outcome,[3],inactive
Cc1ccc(C(C)C)cc1,outcome,[2],inactive
same,outcome,[3],inactive
Clc1cc(Cl)c2c(c1)N=C1CCCCCN1C2,outcome,[2],inactive
same,outcome,[3],inactive
Cc1c2ccccc2c(C)c2c1ccc1ccccc12,outcome,[1],inactive
same,AC50,[4],8.7 µM (active)
same,AC50,[5],9.59 µM (active)
same,AC50,[6],16.9 µM (active)
same,AC50,[7],9 µM (active)
same,AC50,[2],50 µM (active)
same,AC50,[3],41.1 µM (active)
same,AC50,[8],5.91 µM (active)
same,AC50,[9],15.7 µM (active)
same,AC50,[10],5.86 µM (active)
CC[C@H](NC(=O)c1cc(F)ccc1NS(=O)(=O)c1cccc2cccnc12)c1ccccc1,AC50,[2],57.2 µM (active)
O=C(Nc1ccc(Cl)cc1)Nc1ccc(Cl)c(Cl)c1,outcome,[11],inactive
same,AC50,[12],25.9 µM (active)
same,AC50,[13],1.88 µM (active)
same,AC50,[14],1.46 µM (active)
same,outcome,[15],inactive
same,outcome,[16],inactive
same,AC50,[1],15.1 µM (active)
same,AC50,[2],6.35 µM (active)
same,AC50,[3],5.85 µM (active)
OCCO,outcome,[2],inactive
same,outcome,[3],inactive
CCOC(=O)O[C@H](C)OC(=O)c1ccc2c(c1)cc(C(=O)NC1CCN(C(C)C)CC1)n2Cc1cc(-c2ccc(Cl)s2)on1,outcome,[1],inactive
same,AC50,[2],10.3 µM (active)
same,AC50,[3],4.55 µM (active)
Cc1oc2c(NC(=O)c3c(Cl)cccc3Cl)cccc2c1C(C)(C)O,AC50,[2],22.8 µM (active)
same,AC50,[3],20.3 µM (active)
CN(C[C@@H](CC[N+]12CCC(C3CCCCC3)(CC1)CC2)c1ccc(Cl)c(Cl)c1)C(=O)c1cc(C(F)(F)F)cc(C(F)(F)F)c1,outcome,[1],inactive
same,AC50,[2],5.81 µM (active)
same,AC50,[3],5.8 µM (active)
Oc1ccccc1,outcome,[1],inactive
same,outcome,[2],inactive
same,outcome,[3],inactive
CCCCCCCCOC(=O)c1cc(O)c(O)c(O)c1,outcome,[11],inactive
same,AC50,[12],6.65 µM (active) and 541 nM (active)
same,AC50,[13],1.02 µM (active) and 675 nM (active)
same,AC50,[14],120 nM (active) and 452 nM (active)
same,outcome,[15],inactive
same,outcome,[16],inactive
same,AC50,[1],31.5 µM (active)
same,AC50,[2],35.3 µM (active)
same,AC50,[3],13.5 µM (active)
CC1=CC(=O)/C(=C(/C)O)C(=O)O1,outcome,[2],inactive
same,outcome,[3],inactive
